# Pf apPOL block = Pf-apPOL inhibitors, biochemical, fluorescence; Plasmodium falciparum apicoplast DNA polymerase (apPOL); Recombinant Pf-apPOL, molecular beacon fluorescence, 1.5 h; inhibition, % at 10 µM; 210,000 tested, 0.25% active; AID 1794808, 2022
# mHTT CaM bind = mutant huntingtin-calmodulin interaction inhibitors – biochemical, AlphaScreen, primary screen; P42858; AlphaScreen His-mHTT/GST-CaM binding, luminescence; 190,000 tested, 3.6% active; AID 1671202, 2021; inhibition, % at 15 µM;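 also: 0% = both proteins with DMSO and 100% = one protein alone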
# * = called active by the depositor; nt = not tested or not shown. Only some compounds are listed: those with a hit (about 3.5% of all), similar ones and a draw of the others. Rule as the data show it: active = inhibition above about 50%; inactive = the rest.
SMILES,Pf apPOL block,mHTT CaM bind
CC(C)C1C(=O)N(Cc2cn(Cc3ccco3)nn2)CCS(=O)(=O)N1Cc1ccc(-c2ccc(F)cc2)cc1 (configuration not stated),-5,69*
CC(C)NC(=O)c1cc2cn(C3CCCC3)cc2s1,-4,17
COc1cc(C(=O)O)c(C2Oc3ccccc3C3CC(c4ccccc4)=NN32)cc1OC (configuration not stated),-5,50*
CN1CCC2(CC1)Oc1ccc(Cl)cc1C1CC(c3ccc(Cl)cc3)=NN12 (configuration not stated),nt,24
O=[N+]([O-])c1ccc(N2CCN(S(=O)(=O)c3ccccc3)CC2)cc1SCc1ccco1,-9,98*
COCCC1CCN(C(=O)CN(C)C(=O)C(C)c2ccccc2)CC1 (configuration not stated),0,-9
O=C1NC(=O)C(Cc2ccc3cc(OCc4ccccc4F)ccc3c2)S1 (configuration not stated),-3,nt
Cn1nc(C(=O)NCc2ccc(F)cc2)c2c1CCN(C(=O)c1ccc(Cl)cc1)C2,-13,-10
COc1ccc(NC(=O)c2c(NC(=O)CN3CCCC3)sc3c2CCC3)c(OC)c1,-7,-2
COc1cc(Cl)c(/C=C2\C(=O)Nc3ccc(Br)cc32)cc1OC,-53,42
CC1CCCN(CC2CCN(S(=O)(=O)c3cccc(Cl)c3)CC2)C1 (configuration not stated),-3,-3
N#CC1=C(N)N(c2c(F)cccc2F)C2=C(C(=O)CCC2)C1c1ccsc1 (configuration not stated),0,0
COc1c(Cl)cc(Cl)cc1C1Nc2ccccc2NC2=C1C(=O)CC(C)(C)C2 (configuration not stated),1,36
Cn1nccc1C(=O)N1CCC(CCOc2ccccc2)CC1,2,6
CCN1c2cc(C)ccc2-n2cccc2C12CCN(C(=O)NCCc1ccccc1)CC2,-2,94*
Cc1ccc(NC(=O)N2CCC(N3CCN(Cc4ccc(F)cc4)C3=O)CC2)cc1,-4,12
COc1cc(Sc2ccccc2[N+](=O)[O-])ccc1N,1,55*
CCOc1ccc2c(=O)c(-c3ccccc3)c(C(F)(F)F)oc2c1,-4,-3
O=C(c1ccoc1)N1CCCCC1c1nc(C2CC2)no1 (configuration not stated),4,6
CCC(=O)NC(c1ccc(OC)c(OC)c1)c1cc([N+](=O)[O-])c2cccnc2c1O (configuration not stated),20,100*
CCOc1cccc2c1OC(c1ccc(F)c(F)c1)N1N=C(c3ccco3)CC21 (configuration not stated),-29,14
COc1cccc(C2CC(c3cccc(OC)c3OC)n3ncnc3N2)c1 (configuration not stated),2,2
COc1ccc(C2C=C(c3ccc(I)cc3)Nc3nnnn32)c(OC)c1 (configuration not stated),0,10
CCc1ccc(CNC(=O)C2CCN(c3cc(=O)n(C)c(=O)n3CC)CC2)cc1,-4,41
Cc1ccc(NC2=CC(=NS(=O)(=O)c3cccs3)c3ccccc3C2=O)c(C)c1,3,90*
SMILES,Pf apPOL block,mHTT CaM bind
Cc1ccc(-n2cc(C(=O)N3CCCC3)c3ccccc3c2=O)cc1C,-6,10
CCCCNC(=O)C1CCN(c2nn3c(=O)c4c(nc3s2)CCCC4)CC1,3,16
O=C(Nc1ccc(Cl)c(Cl)c1)c1ccc(F)c(S(=O)(=O)NCc2cccs2)c1,5,81*
Cc1ccc(NC(=O)Cn2nc(N(C)C)c3ccccc3c2=O)cc1,0,-2
CCN(CC)c1ccc(Nc2nc(-c3ccc(Cl)c(Cl)c3)cs2)cc1,0,97*
O=[N+]([O-])c1ccc(N2CCN(Cc3ccccc3)CC2)cc1NC1CC1,-7,27
O=C1C(=Cc2cc(Cl)cc3c2OCOC3)Oc2c1ccc(O)c2CN1CCOCC1,4,9
O=C(NC1CCCC1)C1CCN(c2ccncc2)CC1,0,-7
N#Cc1ccc(CN2CCCC(c3nc(-c4cccnc4)n[nH]3)C2)cc1 (configuration not stated),6,-12
Cc1cc(C)n(-c2nnc(C)c(=O)[nH]2)n1,-2,90*
O=[N+]([O-])c1ccc(-c2cnnn2-c2cc(Cl)ccc2Cl)cc1,2,5
CCC1(C)CC(CCNCc2ccc(N(C)C)cc2)(c2ccc(OC)cc2)CCO1 (configuration not stated),0,86*
O=C(NC(Nc1ccc(Cl)c(Cl)c1)C(=O)c1ccccc1)c1cccs1 (configuration not stated),-7,90*
Cc1cc(S(=O)(=O)NC2CC2)c(C)s1,nt,-3
CSc1ccc(NC(=O)N2CCc3c(nc4cc[nH]n4c3=O)C2)cc1,-1,10
Cc1[nH]nc2c1C(c1cccc(Br)c1)CC(=O)N2 (configuration not stated),-2,3
CC1CCCN(C(=O)COc2ccc(Cl)cc2)C1 (configuration not stated),-5,-9
O=[N+]([O-])c1ccc(N2CCCC2)cc1NCC1CCCO1 (configuration not stated),-7,10
CCOc1ccc(N=Cc2cc(Br)c(OC)cc2OC)cc1,-4,5
CCCS(=O)(=O)C(C#N)=Cc1cc(C(F)(F)F)cc(C(F)(F)F)c1,-11,nt
COc1cc(OC)cc(C(=O)N2CC(=O)Nc3ccc(F)cc3C2c2ccc(F)cc2)c1 (configuration not stated),-5,19
O=C(NCCn1ccc2ccccc21)c1cc(Cl)ccc1[N+](=O)[O-],-1,12
COc1cc(OC)cc(C(=O)Nc2ccc(OC)c(Cl)c2)c1,-1,2
O=C(NC(NCCc1ccccc1)C(Cl)(Cl)Cl)c1ccco1 (configuration not stated),-1,-10
COc1ccccc1-c1nc(C2CCN(C(=O)c3cc4ccccc4[nH]3)CC2)no1,5,100*
SMILES,Pf apPOL block,mHTT CaM bind
COc1ccc(-c2cn3c(n2)N(C(=O)Cc2cccs2)CCC3)cc1,-1,34
Cn1nc(C(=O)NCc2ccccc2)c2c1CCN(C(=O)COc1ccc(Cl)cc1)C2,-7,87*
Cc1nc(NC(=O)c2ccc(-n3ccnc3)nn2)sc1C,7,90*
O=C(OCc1ccccc1)C1C2C=CC3(CN(c4ccc(Cl)cc4)C(=O)C13)O2 (configuration not stated),-2,80*
Cc1ccc([C@H]2C[C@H](n3cc(C4CC4)nn3)[C@@H](O)CN2Cc2cccs2)cc1,-3,80*
COCCN(Cc1ccoc1)C(=O)NC12CC3CC(CC(C3)C1)C2,-1,0
Cn1c(C(=O)N2CCOCC2)cc2c1CCN(Cc1ccccc1)C2,-1,1
O=C1C(Nc2ccc(O)cc2)=CC(=NS(=O)(=O)c2ccc(Cl)cc2)c2ccccc21,0,98*
CC(C)(C)N=C1Nc2ccccc2NC12CCCN(C(=O)c1ccncc1)C2 (configuration not stated),16,18
COc1ccc(-c2nnc(SCC(=O)N3CCN(C)CC3)nc2-c2ccc(OC)cc2)cc1,54*,29

# Bioassay records: PubChem BioAssay, University of Kansas High Throughput Screening Laboratory
